Molecules are shown by their SMILES. About 1,400 (0.45%) of roughly 310,000 compounds were called active.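 The calls were made as follows: active = B-score, a plate-corrected calcium signal, over three deviations above library mean, with baseline fluorescence within five deviations of library mean; inactive = the rest.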 Many of the other results were omitted from the sample, so actives are more common in it than they were.

For this assay, the target named is Regulator of G-protein signaling 4 (Homo sapiens) (UniProt P49798). The experiment in a line: RGS4 inhibitors, primary screen, cell-based, HEK293 M3R inducible RGS4, calcium flux (AID 463165).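 Also: RGS4 expression induced by doxycycline in cells with stable M3 receptor.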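 As to B-score: B-score is computed from the integrated fluorescence ratio over baseline after carbachol.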 The settings on record: Fluo-4 calcium flux, at 10 µM, triggered by carbachol at its EC20; stronger effect = higher value. A general note: Calcium flux is commonly read through the fluorescence of an indicator in the cells.
Sequence of Regulator of G-protein signaling 4 (Homo sapiens) (P49798 whole entry, looked up): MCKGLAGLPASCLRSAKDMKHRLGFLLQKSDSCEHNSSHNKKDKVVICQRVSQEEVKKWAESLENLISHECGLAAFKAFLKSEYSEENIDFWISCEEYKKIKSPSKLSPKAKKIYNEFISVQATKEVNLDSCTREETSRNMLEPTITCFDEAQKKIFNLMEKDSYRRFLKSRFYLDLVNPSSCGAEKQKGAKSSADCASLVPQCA
As for `COc1cc(/C=C2/C(=O)NN(c3ccc(F)cc3)C2=O)cc([N+](=O)[O-])c1O`, the B-score entry is “inactive”. With `O=C(/C=C/c1ccc(Cl)c([N+](=O)[O-])c1)c1ccc(O)cc1`, the B-score is 6.92 (active).

Turning to `CCOC(=O)c1ccc(NC(=O)Cc2cccs2)cc1`, the B-score entry is “inactive”. The value for `CN(C)c1ccc(/C=C/C(=O)c2ccc(C(C)(C)C)cc2)cc1[N+](=O)[O-]` was “inactive”; that for `COc1ccc(S(=O)(=O)Nc2ccc(O)c(Sc3nc4ccccc4s3)c2)cc1` was 5.99 (active). Take `COc1cc(/C=N/NC(=O)c2cccnc2)ccc1OC(=O)c1cccc(Br)c1`: the B-score entry was “inactive”. Regarding `Cn1c(SCC(=O)N2CCCC2)nnc1-c1cccs1`, the B-score entry was “inactive”. Regarding `Cn1c(N2CCOCC2)c(C=O)c2ccccc21`, the B-score result was “inactive”. The value for `O=S(=O)(Nc1ccc2[nH]ncc2c1)c1ccccc1Cl` was “inactive”; that for `C=CCOc1ccc(/C=C2/C(=O)ON=C2C)cc1OCC` was 9.13 (active); that for `O=C(Oc1c(-c2ccco2)oc2ccccc2c1=O)c1cccnc1` was “inactive”.

In the case of `CCCCOC(=O)CNc1nnc(SCC(=O)OCC)[nH]c1=O`, the B-score was 26.4 (active). As for `Cc1cc(C)c2nc(-c3ccco3)cc(C(=O)O)c2c1`, the B-score result is “inactive”.

For the molecule `COCCNC(=O)CSc1nc2c(n1-c1ccccc1)CCCC2`, the B-score entry was “inactive”. In the case of `O=C(C1CCC(=O)N(C2CC2)C1)N1CCN(c2ccc(Cl)cc2)CC1` (centres undefined), the B-score result was “inactive”. Consider `Cc1nn(Cc2ccccc2)c2c1C(c1ccccc1)C(C#N)=C(N)O2` (centres undefined), for which the B-score result is “inactive”. As for `Cc1c(NC(=O)c2coc(=O)c(Br)c2)c(=O)n(-c2ccccc2)n1C`, the figure is 8.99 (active); as for `Cc1nn(-c2ccccc2)c2c1C(c1ccc(F)cc1)C(C#N)=C(N)O2` (centres undefined), “inactive”. The value for `Cc1nnc(SCC(=O)N2CCOCC2)[nH]c1=O` was “inactive”; that for `Cc1ccccc1OC(=O)Cn1c(C(F)(F)F)nc2ccccc21` was “inactive”. As to `O=C(O)C(c1ccccc1)N1C(=O)/C(=C\c2ccc(-c3cccc(Cl)c3)o2)SC1=S` (centres undefined), the B-score is 10.3 (active). In the case of `CCOC(=O)CSc1nc(C)c(Oc2ccc(Cl)cc2Cl)c(=O)[nH]1`, the B-score result was “inactive”. Turning to `CNCC(O)c1ccc(O)c(O)c1` (centres undefined), the B-score is 6 (active). For `COC(=O)Cn1cc(/C=C/[N+](=O)[O-])c2ccccc21`, the B-score was 14.7 (active). Regarding `O=C(NCc1cccs1)c1ccc(CS(=O)Cc2ccccc2Cl)o1` (centres undefined), the B-score entry is “inactive”.

Turning to `COc1ccccc1CN(C)C(=O)C1(c2ccc(Cl)cc2)CC1`, the B-score result is “inactive”. Regarding `CC(=O)c1ccc2c(c1)c1ccccc1n2CC(C)C`, the B-score result is “inactive”. With `Oc1ccccc1/C=N/n1c(-c2cccs2)n[nH]c1=S`, the B-score entry is “inactive”.

As to `C#CCOc1ccc(/C=C2/C(=O)ON=C2C)cc1OCC`, the B-score was 6.2 (active).

Regarding `COc1cc(/C=C2/C(=O)NN(c3cccc(Cl)c3)C2=O)cc(Br)c1O`, the B-score was 5.61 (active). As for `Cc1ccc(-n2[nH]c(C)c(/C=N/NC(=O)c3cccc([N+](=O)[O-])c3)c2=O)cc1C`, the entry is “inactive”; as for `OCCCC1CCCCN1Cc1nc(Cc2ccccc2Cl)no1` (centres undefined), “inactive”. Take `CCOc1ccc(CNC(=O)CCC(=O)N2CCSc3ccccc32)cc1`: the B-score result was “inactive”. Consider `COc1cccc(NC(C)=[N+](C)CCNS(=O)(=O)c2ccc(Cl)cc2)c1`, for which the B-score entry was “inactive”. Consider `CC(C)Cc1nc(Nc2ccc(S(=O)(=O)N3CCCC3)cc2)c2nnn(Cc3ccccc3)c2n1`, for which the B-score was 4.81 (active).

Turning to `O=C(/C=C/c1ccc(Cl)cc1Cl)c1cccnc1`, the B-score result is “inactive”. Take `CCCCN1C(=S)NC[C@@H]1C(C)CC` (some centres undefined): the B-score result is “inactive”. For `CC(=O)Nc1ccc(Nc2c([N+](=O)[O-])cc(S(C)(=O)=O)cc2[N+](=O)[O-])cc1`, the B-score entry was “inactive”. Consider `CC1=NN(c2ccc(Cl)c(C(=O)O)c2)C(=O)/C1=C/c1ccc(-c2ccccc2[N+](=O)[O-])o1`, for which the B-score entry was “inactive”.

For the molecule `CCOC1CS(=O)(=O)CC1OCC` (centres undefined), the B-score result was “inactive”. As to `CCOc1ccccc1NC(=O)Cc1cccs1`, the B-score result was “inactive”. As for `CC(C)CN(C(=O)CN1CCN(S(=O)(=O)c2ccccc2)CC1)c1c(N)n(CC(C)C)c(=O)[nH]c1=O`, the entry is “inactive”. With `Cc1nn2c(=O)cc(COC(=O)c3ccc(NC(=O)C(C)(C)C)cc3)nc2s1`, the B-score is 17.9 (active). As for `CC(CO)NCC12CC3CC(CC(C3)C1)C2` (centres undefined), the B-score result is “inactive”.

Turning to `C=CCNc1nc(N)c([N+](=O)[O-])c(NC2CCCCC2)n1`, the B-score was 7.68 (active). Regarding `O=C(Nc1ccccc1Cl)c1ccccc1S(=O)(=O)c1ccccc1[N+](=O)[O-]`, the B-score entry is “inactive”. As to `COc1ccc(-c2csc(Cc3nc(O)cs3)n2)cc1`, the B-score result is “inactive”. Regarding `Clc1ccc(Nc2ncnc3c2nnn3Cc2ccccc2)cc1`, the B-score entry was “inactive”. Regarding `COc1cc2c(cc1OC)C(/C=C/c1ccco1)=NCC2`, the B-score result was “inactive”. Regarding `CCOC(=O)c1c(NC(C)=O)sc2c(O)c(Br)ccc12`, the B-score entry was “inactive”. For the molecule `CC(C)c1ccc(/C=C2\NC(=O)NC2=O)cc1`, the B-score entry was “inactive”. As for `CCCCC1S/C(=N/N=C/c2cccs2)NC1=O` (centres undefined), the figure is 6.28 (active); as for `COc1ccc(-c2nc3cc([N+](=O)[O-])ccc3o2)cc1OC`, “inactive”; as for `CCN(CC)S(=O)(=O)c1ccc(N2CC(C(=O)NCc3cccnc3)CC2=O)cc1` (centres undefined), “inactive”. With `O=C(CN1CCN(S(=O)(=O)c2ccc3ccccc3c2)CC1)NC(=O)NC1CCCCC1`, the B-score entry is “inactive”. Turning to `Cc1ccnc(NS(=O)(=O)c2ccc(NC(=O)c3oc4ccc(F)cc4c3C)cc2)n1`, the B-score entry is “inactive”. Turning to `NC(=O)C1CCN(CC(O)CSc2ccc(F)cc2)CC1` (centres undefined), the B-score entry was “inactive”. With `COc1ccc(C(=O)/C=C/c2cccnc2)c(OC)c1`, the B-score result was “inactive”. Turning to `CC1=NOC(=O)/C1=C\c1ccccc1`, the B-score result was “inactive”. Consider `O=C(CSc1ncn[nH]1)N/N=C/c1ccc(F)cc1`, for which the B-score entry is “inactive”. As for `O=C(O)c1ccc2c(c1)C(=O)N(c1ccc(/C=C/C(=O)c3ccccc3)cc1)C2=O`, the B-score is 24.6 (active). Consider `Brc1ccc(-c2csc(N/N=C/c3ccc4c(c3)OCO4)n2)cc1`, for which the B-score result is “inactive”. Turning to `CC(C)OCCCNC(=O)CN1C(=O)/C(=C/c2ccccc2F)Oc2ccccc21`, the B-score entry was “inactive”. As for `CCCCN(CCCC)CC(O)Cn1c2ccccc2c(=O)c2ccccc21` (centres undefined), the B-score entry is “inactive”.

Take `Cc1cc(C)c2[nH]c(=O)c(C(c3nnnn3Cc3ccc4c(c3)OCO4)N3CCCC3)cc2c1` (centres undefined): the B-score entry was “inactive”. As for `CCCN(CCc1ccccc1)C1CCc2c(O)cccc2C1` (centres undefined), the entry is “inactive”. Turning to `O=C(Cn1ccc2cc(S(=O)(=O)N3CCCC3)ccc21)NCc1ccccc1`, the B-score entry was “inactive”. Consider `Cc1cccc(-c2nnc(SCC(=O)O)n2Cc2ccccc2)c1`, for which the B-score result is “inactive”. In the case of `COC(=O)c1c(C(=O)OC)c2n(c1C)CCS2`, the B-score entry is “inactive”. Regarding `COc1ccccc1C1C(C#N)=C(N)Oc2c1c(-c1ccccc1)nn2-c1ccccc1` (centres undefined), the B-score is 8.32 (active).

In the case of `CN(c1ccccc1)S(=O)(=O)c1cc(C(=O)Nc2nc3ccccc3[nH]2)ccc1Cl`, the B-score entry is “inactive”.

For the molecule `COc1ccc(CC(=O)NC2CCSc3ccccc32)cc1OC` (centres undefined), the B-score result is “inactive”. `CS(=O)(=O)c1ccc(C(=O)OCC(=O)NNC(=O)COc2ccc(Cl)cc2)cc1`: the B-score entry was “inactive”.

Take `COC(=O)C1CCN(C(=O)c2cc(=O)[nH]c3ccccc23)CC1`: the B-score is 5.3 (active).

As to `Clc1ccc(CN2CCN(/N=C/c3cccnc3)CC2)cc1`, the B-score result is “inactive”. As for `Brc1ccc(-c2csc(N/N=C/c3cccnc3)n2)cc1`, the figure is 7.99 (active); as for `O=C(O)CCCCCCCCc1cn(CN2C(=O)c3ccccc3C2=O)nn1`, “inactive”; as for `Cc1noc(C)c1S(=O)(=O)Nc1cc(C(F)(F)F)ccc1N1CCOCC1`, “inactive”. Consider `O=c1c2cc([N+](=O)[O-])ccc2nc2n1CCC2`, for which the B-score result was “inactive”. With `C[C@H](NC(=O)c1nc[nH]c1C(=O)NCC(=O)OC(C)(C)C)C(=O)OCc1ccccc1`, the B-score entry was “inactive”. For the molecule `Cc1nccn1CC(=O)N/N=C/c1ccc(O)c(O)c1`, the B-score entry was “inactive”. Turning to `CC(C)(C)OC(=O)CNC(=O)c1[nH]cnc1C(=O)N[C@@H](Cc1ccccc1)C(=O)OCc1ccccc1`, the B-score entry was “inactive”. Turning to `CCC(c1nnnn1Cc1ccco1)N(Cc1cc2cc(OC)ccc2[nH]c1=O)C1CCCCC1` (centres undefined), the B-score was 16.8 (active). As for `Cc1ccc(N/C=C/C(=O)c2ccccc2)cc1C`, the B-score result was “inactive”. `COc1ccc(Nc2ccc([N+](=O)[O-])cn2)cn1`: the B-score entry was “inactive”. In the case of `Cc1cccc(C(=O)NC(=S)N(C)C2CCCCC2)c1`, the B-score entry is “inactive”. `CCC1(c2ccccc2)NC(=O)N(CC(=O)c2ccc3c(c2)OCO3)C1=O` (centres undefined): the B-score entry is “inactive”. Consider `CC(=O)c1nn(-c2cccc(C(F)(F)F)c2)c(=O)[nH]c1=O`, for which the B-score result is “inactive”. The value for `CC(=O)Nc1ccc(S(=O)(=O)Nc2cccc(NC(=O)C(C)(C)C)c2)cc1` was “inactive”; that for `Cc1cccc(CN2CCN(Cc3cnn(-c4ccccc4F)c3)CC2CCO)n1` (centres undefined) was “inactive”; that for `COc1ccccc1-n1c(-c2cc(-c3ccco3)[nH]n2)n[nH]c1=S` was “inactive”. Turning to `c1ccc(C[C@H]2CNCCN2CCC23CC4CC(CC(C4)C2)C3)cc1`, the B-score is 6.17 (active). As for `CCCCNC(=O)N(O)C1N(/N=C/c2ccc(N(C)C)cc2)C(=S)SC1(C)C` (centres undefined), the B-score entry was “inactive”.

For `CCc1nnc(NS(=O)(=O)c2ccc(NS(=O)(=O)c3ccccc3)cc2)s1`, the B-score entry was “inactive”. For `CCCCCN(C(=O)CCC(=O)OCC(=O)NC1CCC(C)CC1)c1c(N)n(CCCC)c(=O)[nH]c1=O` (centres undefined), the B-score entry was “inactive”. For the molecule `CCS(=O)(=O)c1cc([N+](=O)[O-])c(Sc2ccccc2N)s1`, the B-score result is “inactive”.

Turning to `Cc1ccccc1Nc1nc(-c2cccnc2)cs1`, the B-score entry was “inactive”. Regarding `Cc1ccc(NC(=O)OCc2cncs2)cc1`, the B-score entry was “inactive”. Regarding `O=[N+]([O-])c1cc(Cl)cc(/C=N/NC(=S)Nc2cc(S(=O)(=O)N3CCOCC3)ccc2Cl)c1O`, the B-score is 6.74 (active). In the case of `Cn1c(-c2ccco2)nc2cc3ccccc3cc21`, the B-score is 8.29 (active). Take `O=C(Nc1ccccc1)OCc1cn(-c2ccc(Cl)cc2)nn1`: the B-score entry was “inactive”. On to `COc1ccc(-c2cc(C(=O)N/N=C/c3cccnc3)c3ccccc3n2)c(OC)c1`, for which the B-score result is “inactive”.

On to `Cc1cc(C)nc(SCC(=O)c2ccc(Cl)cc2)n1`, for which the B-score entry is “inactive”. On to `CCc1ccc(C2C(C#N)=C(N)N(N(C)C)C3=C2C(=O)CCC3)s1` (centres undefined), for which the B-score entry is “inactive”. Turning to `FC(F)(F)c1ccc(-n2cn[nH]c2=S)cc1`, the B-score entry was “inactive”. The value for `O=C(Nc1ccc(Cl)cc1)OCc1cc(-c2ccccc2)on1` was 6.27 (active).

Turning to `CCCCN(C(=O)/C=C/c1ccco1)c1c(N)n(CC(C)C)c(=O)[nH]c1=O`, the B-score entry was “inactive”. For `CN(CC1CCCN(CCc2cccc(C(F)(F)F)c2)C1)C(=O)c1ccc2nc[nH]c2c1` (centres undefined), the B-score result is “inactive”. `CCc1nnc(NS(=O)(=O)c2ccc(NC(=S)NC(=O)/C=C/c3cccs3)cc2)s1`: the B-score result is “inactive”.

For the origin of these results see PubChem BioAssay AID463165 (Johns Hopkins Ion Channel Center, 2010).
